This is an account of results in PubChem BioAssay (NCATS).

Inconclusive results are not listed. Calls of active or inactive are those of the source. Calls follow the shape of the dose curve; as a rule, active = well fitted cell-killing curve with a large enough effect; inconclusive = small, poorly fitted or top-dose-only effect, or effect the other way; inactive = no such curve, though single readings can be large or run the other way.

The nature of assay [1]: Quantitative High-Throughput drug screen in 47 multiple myeloma cell lines against the NCATS MIPE library collection: Delta47_JCRB cell viability assay (AID 1918925; also: nearly all actives have a fitted effect of over 45% in size; also: potency is read from the fitted curve at half-maximal effect). Put shortly: (§1)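 CellTiter-Glo ATP luminescence gave viability after 48 h compound treatment at 37C of 500 multiple myeloma cells per well. Normalisation used DMSO-only wells as 100% and media-only wells as 0% viability; primary qHTS of approved and investigational drugs.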

A short description of assay [2]: Quantitative High-Throughput drug screen in 47 multiple myeloma cell lines against the NCATS MIPE library collection: EJM_DSMZ cell viability assay (AID 1918926; also: nearly all actives have a fitted effect of over 30% in size; also: potency is read from the fitted curve at half-maximal effect). In a few lines:
as §1

Assay [3] in a line: Quantitative High-Throughput drug screen in 47 multiple myeloma cell lines against the NCATS MIPE library collection: Karpas620_DSMZ cell viability assay (AID 1918959). Also: nearly all actives have a fitted effect of over 30% in size. Also: potency is read from the fitted curve at half-maximal effect. Put shortly: (§2)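 Relative luminescence from CellTiter-Glo served as the viability signal, referenced to DMSO-treated (100%) and cell-free medium (0%) controls. Treatment lasted 48 hours at 37C with 500 cells per well.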

Assay [4] is described as follows: Quantitative High-Throughput drug screen in 47 multiple myeloma cell lines against the NCATS MIPE library collection: AMO1_DSMZ cell viability assay (AID 1918927; also: nearly all actives have a fitted effect of over 30% in size; also: potency is read from the fitted curve at half-maximal effect). Put shortly: as §1
Assay [5] in a line: Quantitative High-Throughput drug screen in 47 multiple myeloma cell lines against the NCATS MIPE library collection: ARP1_JJKsccF8 cell viability assay (AID 1918928; also: nearly all actives have a fitted effect of over 40% in size; also: potency is read from the fitted curve at half-maximal effect). Put shortly: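 CellTiter-Glo luminescence after 48 h exposure gives viability, scaled between DMSO-only (100%) and media-only (0%) controls. Library compounds are pinned onto 500 myeloma cells per well, incubated at 37C with 5% CO2.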

Assay [6] is described as follows: Quantitative High-Throughput drug screen in 47 multiple myeloma cell lines against the NCATS MIPE library collection: FR4_PLB cell viability assay (AID 1918924; also: nearly all actives have a fitted effect of over 35% in size; also: potency is read from the fitted curve at half-maximal effect). Put shortly: as §2
The nature of assay [7]: Quantitative High-Throughput drug screen in 47 multiple myeloma cell lines against the NCATS MIPE library collection: ARD_JJKsccE7 cell viability assay (AID 1918929). Put shortly:
as §1

As to `O=C1CCC[C@@H]2[C@H]3CCCN4CCC[C@@H](CN12)[C@@H]34`, the Potency result in assay [1], in assay [2] and in assay [3] was “inactive” each time.

For `O=[N+]([O-])c1ncc[nH]1`, the Potency entry in assay [1], in assay [2], in assay [4], in assay [5] and in assay [3] was “inactive” in each case.

On to `Cc1c(C(=O)c2cccc3ccccc23)c2cccc3c2n1[C@H](CN1CCOCC1)CO3`, for which the Potency in assay [1] was 14.8 µM (active); in assay [5] it was 26.4 µM (active); in assay [3], 8.33 µM (active).

In the case of `C=CCON=C(C[C@H]1O[C@@H]2O[C@]3(C)CC[C@@H]4[C@H](C)CC[C@@H]([C@H]1C)[C@@]24OO3)[C@H]1O[C@@H]2O[C@]3(C)CC[C@H]4[C@H](C)CC[C@@H]([C@@H]1C)[C@@]24OO3`, the Potency in assay [1] was 0.372 µM (active); in assay [2], 0.148 µM (active); in assay [4], 0.118 µM (active); in assay [5] it was 0.0209 µM (active).

`C[C@]12CC[C@H](O)CC1=CC[C@H]1[C@H]3CCC(=O)[C@@]3(C)CC[C@@H]12`: the Potency is 18.7 µM (active) in assay [4] and 16.6 µM (active) in assay [3]. Also, in assay [5], the Potency entry is “inactive”.

`CC(=O)O[C@@]12CO[C@H]1C[C@H](O)[C@@]1(C)C(=O)[C@H](O)C3=C(C)[C@@H](O)C[C@@](O)([C@@H](OC(=O)c4ccccc4)[C@@H]21)C3(C)C`: the Potency in assay [6] was 1.05 µM (active); in assay [2], 3.32 µM (active); in assay [5], 2.64 µM (active).

In the case of `CC(=O)OCC1=C(C(=O)O)N2C(=O)[C@@H](N)[C@@H]2SC1`, the Potency entry in assay [1], in assay [2] and in assay [5] was “inactive” each time. Moreover, the values for the Potency in assay [4] and in assay [3] were 23.5 µM (active) and 10.5 µM (active), respectively.

For the molecule `CC(O)=C(C#N)C(=O)Nc1cc(Br)ccc1Br`, in assay [1], the Potency entry is “inactive”. In addition, the Potency is 7.43 µM (active) in assay [2] and 5.26 µM (active) in assay [3].

For `C[C@@H]1O[C@@H](O[C@@H]2C=C3CC[C@@H]4[C@@H](CC[C@]5(C)[C@H](c6ccc(=O)oc6)CC[C@@]45O)[C@@]3(C)CC2)[C@H](O)[C@H](O)[C@H]1O`, the Potency in assay [1] is 0.0264 µM (active); in assay [2] it was 0.0209 µM (active); in assay [5], 0.0209 µM (active); in assay [3], 0.0209 µM (active).

With `CCCN1CCO[C@@H]2c3cc(O)ccc3OC[C@@H]21`, the Potency entry in assay [2], in assay [5], in assay [7] and in assay [3] was “inactive” throughout.

With `C=C[C@@H]1CN2CCC1C[C@@H]2[C@@H](O)c1ccnc2ccccc12` (stereo partly drawn), the Potency was 23.5 µM (active) in assay [1], 9.35 µM (active) in assay [2], 5.9 µM (active) in assay [4] and 5.26 µM (active) in assay [3].

For the molecule `C[C@@H]1[C@H](O)[C@@H](C)C=CC=CCCC=CC=CC=CC=C[C@H](O[C@H]2O[C@@H](C)[C@H](O)[C@@H](N)[C@@H]2O)CC2O[C@](O)(C[C@@H](O)[C@H](O)CC[C@@H](O)C[C@@H](O)C[C@@H](O)CC(=O)O[C@H]1C)C[C@H](O)[C@H]2C(=O)O`, the Potency result in assay [6], in assay [2], in assay [4], in assay [5] and in assay [3] was “inactive” throughout.

Regarding `CC[C@H]1C=CC=CC[C@@H](C)[C@H](O)[C@@](C)(O)C(=O)[C@@H](C)[C@H](O)[C@@H](C)C(=O)[C@@H](C)[C@H](O)[C@@H](C)C=CC(=O)O[C@@H]2[C@@H](C)[C@H](CC1)O[C@]1(CC[C@H](C)[C@H](C[C@@H](C)O)O1)[C@H]2C`, the Potency in assay [1] is 0.001 µM (active); in assay [4] it was 0.0059 µM (active); in assay [5] it was 0.0021 µM (active); in assay [3], 0.001 µM (active).

Consider `C[C@]12CCC(=O)C(O)=C1CC[C@@H]1[C@H]3CCC(=O)[C@@]3(C)CC[C@@H]12`, for which the Potency result in assay [1], in assay [2], in assay [4] and in assay [3] was “inactive” throughout.

Consider `COc1cccc2c1[C@]13CCN(CC4CC4)[C@H](C2)[C@]1(OC)CCC(=O)C3`, for which the Potency entry in assay [1], in assay [2], in assay [4], in assay [5], in assay [7] and in assay [3] was “inactive” each time.

As for `CCC(=O)OC1CCC2C3CCC4=CC(=O)CC[C@@]4(C)C3CC[C@]12C` (stereo partly drawn), in assay [1], the Potency was 18.7 µM (active). The Potency entry in assay [2], in assay [4] and in assay [3] was “inactive” throughout.

For `C#C[C@]1(O)C=C[C@@H]2[C@@H]3CCC4=CC(=O)CC[C@@H]4[C@H]3CC[C@@]21CC`, the Potency result in assay [6], in assay [2], in assay [5] and in assay [3] was “inactive” throughout.

In the case of `CC=C(C)C(=O)N[C@@H](c1ccccc1)[C@@H](O)C(=O)O[C@H]1C[C@@]2(O)[C@@H](OC(=O)c3ccccc3)[C@@H]3[C@]4(OC(C)=O)CO[C@@H]4C[C@H](O)[C@@]3(C)C(=O)[C@H](OC(C)=O)C(=C1C)C2(C)C`, the Potency result in assay [2] and in assay [5] was “inactive” each time.

For the molecule `C[C@]12CC[C@H]3[C@@H](CCC4=CC(=O)CC[C@@]43C)[C@H]1CC[C@H]2O`, the Potency result in assay [1], in assay [4], in assay [5] and in assay [3] was “inactive” throughout.

In the case of `CC(C)(C)[C@]1(O)C[C@@H]2OC(=O)C[C@@]23C(=O)O[C@@H]2OC(=O)[C@H](O)C213` (stereo partly drawn), the Potency result in assay [2], in assay [4], in assay [5] and in assay [3] was “inactive” in each case.
